Source: PubChem BioAssay (EPA / NIEHS)
Activity calls are given as the source filed them. How the source made its calls: active means hit-call score of the fitted dose curve at least 0.9, where 1 is the maximum; inactive means score below 0.9.

Tests used:
[1] = molecular target: Bile acid receptor (Homo sapiens) (UniProt Q96RI1); assay: ATG_IR1_CIS: Attagene CIS-FACTORIAL HepG2 Assay for human Nuclear Receptor Subfamily 1 Group H Member 4 (NR1H4), IR1 submotif (AID 2282946); details: IR1 reporter transcription, actives raise or lower the signal
Sequence of Bile acid receptor (Homo sapiens) (Q96RI1 whole entry, looked up): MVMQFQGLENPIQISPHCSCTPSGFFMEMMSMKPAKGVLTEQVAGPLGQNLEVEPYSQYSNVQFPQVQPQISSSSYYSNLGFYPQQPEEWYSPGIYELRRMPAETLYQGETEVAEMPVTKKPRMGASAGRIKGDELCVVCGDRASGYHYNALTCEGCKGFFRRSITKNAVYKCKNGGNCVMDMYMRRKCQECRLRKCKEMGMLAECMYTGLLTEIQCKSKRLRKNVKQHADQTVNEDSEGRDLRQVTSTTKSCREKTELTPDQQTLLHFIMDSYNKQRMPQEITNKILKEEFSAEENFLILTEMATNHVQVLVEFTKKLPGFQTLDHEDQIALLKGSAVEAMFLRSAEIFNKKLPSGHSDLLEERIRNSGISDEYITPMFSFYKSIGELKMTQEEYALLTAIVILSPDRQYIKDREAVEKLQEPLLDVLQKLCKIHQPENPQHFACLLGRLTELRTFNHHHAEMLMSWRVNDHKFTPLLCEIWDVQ
Procedure, shortened: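 HepG2 cells transiently transfected with multiple cis-promoter-driven reporter units to measure endogenous transcription factor activity; 24 h exposure. Reporter mRNA read by RT-PCR, FAM labelling, HpaI digestion and capillary electrophoresis. Bidirectional fit versus DMSO.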

[2] = ATG_GRE_CIS: Attagene CIS-FACTORIAL HepG2 Assay for human Glucocorticoid Response Elements (GRE) (AID 2282947); details: HepG2 GRE cis-reporter, Attagene multiplex mRNA; actives raise or lower the signal
Procedure, shortened: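 Transiently transfected HepG2 cells carrying GRE cis-reporter units (endogenous TF activity) dosed 24 h; reporter mRNA quantified by RT-PCR, 6-FAM labelling, HpaI digestion and capillary electrophoresis. Bidirectional fit versus DMSO baseline.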

[3] = ATG_ISRE_CIS: Attagene CIS-FACTORIAL HepG2 Assay for human Interferon Regulatory Factor 1 (IRF1) binding to an Interferon-Stimulated Response Element (ISRE) (AID 2282948); details: HepG2 ISRE cis-reporter (Attagene), mRNA transcription readout; actives raise or lower the signal
Procedure, shortened: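 Quantitation relies on labelled RT-PCR fragments separated by capillary electrophoresis. Human HepG2 cells bearing cis-promoter reporter constructs were treated 24 h; DMSO served as baseline for bidirectional fitting.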

[4] = ATG_M_32_CIS: Attagene CIS-FACTORIAL HepG2 Assay for M32 Transcription Factor (Internal Marker) (AID 2282949); details: HepG2 Attagene cis-factorial M32 reporter, mRNA; actives raise or lower the signal;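 further: background control marker of the multiplexed CIS panel rather than a real target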
Procedure, shortened: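 Fluorescent capillary electrophoresis peaks of HpaI-digested, FAM-labelled RT-PCR reporter products give the signal. Source: transiently transfected human liver HepG2 cells, 24 h after chemical dosing; bidirectional fitting against DMSO.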

[5] = ATG_M_06_CIS: Attagene CIS-FACTORIAL HepG2 Assay for M06 Transcription Factor (Internal Marker) (AID 2282950); details: HepG2 Attagene CIS-FACTORIAL M06 internal marker reporter; actives raise or lower the signal
Procedure, shortened: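 Internal background marker within multiplexed cis-reporter HepG2 system. Cells transiently transfected, dosed 24 h; reporter mRNA measured by RT-PCR, HpaI digestion and capillary electrophoresis. Bidirectional fit relative to DMSO.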

[6] = molecular target: Hypoxia-inducible factor 1-alpha (Homo sapiens) (UniProt Q16665); assay: ATG_HIF1a_CIS: Attagene CIS-FACTORIAL HepG2 Assay for human Hypoxia Inducible Factor 1 (HIF1A) (AID 2282951); details: HepG2 Attagene cis-factorial HIF1a reporter transcription; actives raise or lower the signal
Sequence of Hypoxia-inducible factor 1-alpha (Homo sapiens) (Q16665 whole entry, looked up): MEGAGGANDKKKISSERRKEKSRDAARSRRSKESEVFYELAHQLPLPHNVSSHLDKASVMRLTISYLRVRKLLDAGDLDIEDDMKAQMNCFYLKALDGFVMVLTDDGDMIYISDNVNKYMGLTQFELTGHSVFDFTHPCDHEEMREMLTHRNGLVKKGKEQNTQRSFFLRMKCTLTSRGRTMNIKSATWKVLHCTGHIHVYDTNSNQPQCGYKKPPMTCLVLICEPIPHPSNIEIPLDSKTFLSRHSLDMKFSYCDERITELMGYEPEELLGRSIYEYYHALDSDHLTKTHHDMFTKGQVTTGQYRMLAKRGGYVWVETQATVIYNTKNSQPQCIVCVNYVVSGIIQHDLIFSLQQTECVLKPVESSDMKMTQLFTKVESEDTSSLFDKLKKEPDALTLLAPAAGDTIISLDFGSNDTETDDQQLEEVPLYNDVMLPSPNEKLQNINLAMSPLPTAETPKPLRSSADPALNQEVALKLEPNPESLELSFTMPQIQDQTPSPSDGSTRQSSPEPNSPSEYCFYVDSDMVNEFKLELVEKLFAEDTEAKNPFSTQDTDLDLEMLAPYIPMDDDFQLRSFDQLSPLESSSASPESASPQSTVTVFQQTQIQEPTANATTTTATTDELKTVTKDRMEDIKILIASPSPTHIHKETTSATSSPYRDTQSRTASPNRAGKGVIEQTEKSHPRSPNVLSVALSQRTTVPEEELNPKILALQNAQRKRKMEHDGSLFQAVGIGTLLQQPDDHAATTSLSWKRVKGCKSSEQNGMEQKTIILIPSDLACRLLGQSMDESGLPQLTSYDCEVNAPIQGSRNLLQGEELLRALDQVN
Procedure, shortened: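 HepG2, transient cis-reporter library, 24 h dosing. RNA → RT (oligo dT) → PCR → 6-FAM primer extension → HpaI → CE. Bidirectional curve fit vs DMSO.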

[7] = molecular target: Hepatocyte nuclear factor 6 (Homo sapiens) (UniProt Q9UBC0); assay: ATG_HNF6_CIS: Attagene CIS-FACTORIAL HepG2 Assay for human Hepatocyte Nuclear Factor 6 (HNF6) (AID 2282952); details: HepG2 Attagene cis-factorial HNF6 reporter transcription; actives raise or lower the signal
Sequence of Hepatocyte nuclear factor 6 (Homo sapiens) (Q9UBC0 whole entry, looked up): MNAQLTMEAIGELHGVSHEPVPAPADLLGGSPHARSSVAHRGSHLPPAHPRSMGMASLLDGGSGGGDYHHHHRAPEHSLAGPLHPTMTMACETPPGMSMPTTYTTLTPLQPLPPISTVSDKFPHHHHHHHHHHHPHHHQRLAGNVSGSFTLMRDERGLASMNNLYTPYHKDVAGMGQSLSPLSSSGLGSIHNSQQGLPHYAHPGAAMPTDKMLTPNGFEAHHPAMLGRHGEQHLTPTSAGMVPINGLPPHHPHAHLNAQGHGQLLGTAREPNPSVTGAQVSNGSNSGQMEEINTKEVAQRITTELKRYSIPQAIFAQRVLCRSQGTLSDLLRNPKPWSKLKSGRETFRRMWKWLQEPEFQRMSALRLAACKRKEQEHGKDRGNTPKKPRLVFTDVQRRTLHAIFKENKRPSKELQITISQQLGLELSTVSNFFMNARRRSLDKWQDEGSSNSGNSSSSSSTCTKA
Procedure, shortened: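 Cells are HepG2 carrying transiently transfected cis-promoter reporter units. Treatment lasts 24 h, after which reporter transcripts are reverse-transcribed, amplified, FAM-labelled and sized by capillary electrophoresis. DMSO serves as baseline.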

[8] = molecular target: Heat shock factor protein 1 (Homo sapiens) (UniProt Q00613); assay: ATG_HSE_CIS: Attagene CIS-FACTORIAL HepG2 Assay for human Heat Shock Transcription Factor 1 (HSE) (AID 2282953); details: HepG2 HSE cis-reporter, Attagene RNA transcription; actives raise or lower the signal
Sequence of Heat shock factor protein 1 (Homo sapiens) (Q00613 whole entry, looked up): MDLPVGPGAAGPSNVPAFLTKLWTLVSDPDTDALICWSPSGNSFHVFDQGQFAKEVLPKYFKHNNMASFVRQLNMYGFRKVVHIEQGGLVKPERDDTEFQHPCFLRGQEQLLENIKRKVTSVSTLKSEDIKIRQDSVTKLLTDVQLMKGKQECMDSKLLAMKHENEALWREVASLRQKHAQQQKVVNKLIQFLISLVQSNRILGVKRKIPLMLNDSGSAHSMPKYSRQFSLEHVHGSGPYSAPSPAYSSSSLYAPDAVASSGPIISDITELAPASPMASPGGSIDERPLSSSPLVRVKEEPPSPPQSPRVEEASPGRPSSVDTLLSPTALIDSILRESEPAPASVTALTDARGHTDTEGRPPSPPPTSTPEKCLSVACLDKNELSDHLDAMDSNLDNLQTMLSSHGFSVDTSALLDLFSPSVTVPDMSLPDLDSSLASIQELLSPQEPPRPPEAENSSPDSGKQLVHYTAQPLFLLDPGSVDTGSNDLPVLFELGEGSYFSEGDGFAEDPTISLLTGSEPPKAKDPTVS
Procedure, shortened: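 HepG2 cells transfected with cis-promoter reporter units sensing endogenous transcription factor activity; reporter mRNA quantified 24 h post-dose by RT-PCR and capillary electrophoresis of 6-FAM-labelled products. Bidirectional fitting against DMSO.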

[9] = ATG_MRE_CIS: Attagene CIS-FACTORIAL HepG2 Assay for human Metal Responsive Element (MRE) (AID 2282954); details: HepG2 MRE cis-reporter transcription, Attagene multiplex; actives raise or lower the signal
Procedure, shortened: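 HepG2 cells transiently transfected with cis-element-driven reporter units; mRNA measured 24 h after dosing. Reporter transcripts quantified by RT-PCR, FAM labelling, HpaI digestion and capillary electrophoresis; bidirectional fit versus DMSO.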

[10] = ATG_PBREM_CIS: Attagene CIS-FACTORIAL HepG2 Assay for human Phenobarbital-responsive Enhancer Module (PBREM) (AID 2282955); details: HepG2 PBREM cis-reporter, Attagene multiplexed transcription; actives raise or lower the signal
Procedure, shortened: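 HepG2, transient MRTU transfection, 24 h dosing; RNA → oligo(dT) RT → PCR → 6-FAM extension → HpaI → CE. Bidirectional fit vs DMSO.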

## CC(C)CCCCCCCOC(=O)CCCCC(=O)OCCCCCCCC(C)C
[1]
  outcome: inactive
[2]
  outcome: inactive
[3]
  outcome: inactive
[4]
  outcome: inactive
[5]
  outcome: inactive
[6]
  outcome: inactive
[7]
  outcome: inactive
[8]
  outcome: inactive
[9]
  outcome: inactive
[10]
  outcome: inactive

## COCCOc1cc2cc(C(=O)NC3CCN(C(C)C)CC3)n(CC(=O)Nc3ccc(Cl)cn3)c2cn1
[1]
  outcome: inactive
[2]
  outcome: inactive
[3]
  AC50: 139 µM (active)
[5]
  outcome: inactive
[6]
  AC50: 26.2 µM (active)
[7]
  AC50: 28.6 µM (active)
[8]
  outcome: inactive
[9]
  AC50: 135 µM (active)

## COc1ccc2sc(C(=O)Nc3nnn[nH]3)c(OC(C)C)c2c1
[1]
  AC50: 67.6 µM (active)
[2]
  outcome: inactive
[3]
  AC50: 44.1 µM (active)
[4]
  outcome: inactive
[5]
  outcome: inactive
[6]
  AC50: 149 µM (active)
[7]
  outcome: inactive
[8]
  outcome: inactive
[9]
  AC50: 91.1 µM (active)
[10]
  outcome: inactive

## CCCCC(CC)COC(=O)CCCCCCCCC(=O)OCC(CC)CCCC (centres undefined)
[1]
  outcome: inactive
[2]
  outcome: inactive
[3]
  outcome: inactive
[5]
  outcome: inactive
[6]
  outcome: inactive
[7]
  outcome: inactive
[8]
  outcome: inactive
[9]
  outcome: inactive
[10]
  outcome: inactive

## Cn1c(=O)cc(Oc2ccc(F)cc2F)c2cnc(NCC(C)(C)O)nc21
[1]
  outcome: inactive
[2]
  outcome: inactive
[3]
  outcome: inactive
[5]
  outcome: inactive
[6]
  outcome: inactive
[7]
  outcome: inactive
[8]
  outcome: inactive
[9]
  outcome: inactive
[10]
  outcome: inactive

## COC(=O)c1c(Cl)c(Cl)c(C(=O)OC)c(Cl)c1Cl
[1]
  outcome: inactive
[2]
  outcome: inactive
[3]
  outcome: inactive
[5]
  outcome: inactive
[6]
  outcome: inactive
[7]
  outcome: inactive
[8]
  outcome: inactive
[9]
  outcome: inactive
[10]
  outcome: inactive

## CCc1cc(SCc2sc(-c3ccc(C(F)(F)F)cc3)nc2CN2CCN(c3ccc(OC)cc3)CC2)ccc1OCC(=O)O
[1]
  AC50: 3.93 µM (active)
[2]
  outcome: inactive
[3]
  AC50: 14 µM (active)
[5]
  outcome: inactive
[6]
  AC50: 15.3 µM (active)
[7]
  outcome: inactive
[8]
  AC50: 18.1 µM (active)
[9]
  AC50: 8.53 µM (active)
[10]
  AC50: 17 µM (active)

## CCOC(=O)c1ccc(C2CCC(NC[C@H](O)COc3ccc(O)c(NS(C)(=O)=O)c3)CC2)cc1 (some centres undefined)
[1]
  AC50: 53.2 µM (active)
[2]
  AC50: 53.8 µM (active)
[3]
  AC50: 51.5 µM (active)
[4]
  outcome: inactive
[5]
  outcome: inactive
[6]
  AC50: 7.81 µM (active)
[7]
  outcome: inactive
[8]
  AC50: 61.8 µM (active)
[9]
  AC50: 55 µM (active)
[10]
  AC50: 53.4 µM (active)

## CCNc1ccccc1
[1]
  outcome: inactive
[3]
  outcome: inactive
[4]
  outcome: inactive
[5]
  outcome: inactive
[6]
  AC50: 59.4 µM (active)
[7]
  outcome: inactive
[8]
  outcome: inactive
[9]
  outcome: inactive
[10]
  outcome: inactive

## O=C(OC[C@H]1O[C@@H](OC(=O)c2cc(O)c(O)c(OC(=O)c3cc(O)c(O)c(O)c3)c2)[C@H](OC(=O)c2cc(O)c(O)c(OC(=O)c3cc(O)c(O)c(O)c3)c2)[C@@H](OC(=O)c2cc(O)c(O)c(OC(=O)c3cc(O)c(O)c(O)c3)c2)[C@@H]1OC(=O)c1cc(O)c(O)c(OC(=O)c2cc(O)c(O)c(O)c2)c1)c1cc(O)c(O)c(OC(=O)c2cc(O)c(O)c(O)c2)c1
[2]
  outcome: inactive
[3]
  outcome: inactive
[4]
  outcome: inactive
[5]
  outcome: inactive
[6]
  AC50: 6.05 µM (active)
[7]
  outcome: inactive
[8]
  outcome: inactive
[9]
  outcome: inactive
[10]
  outcome: inactive

## C1N2CN3CN1CN(C2)C3
[1]
  outcome: inactive
[3]
  outcome: inactive
[4]
  outcome: inactive
[5]
  outcome: inactive
[6]
  outcome: inactive
[7]
  outcome: inactive
[8]
  outcome: inactive
[9]
  outcome: inactive
[10]
  outcome: inactive

## CCCCCCCCCCCCCCCO
[1]
  AC50: 41.3 µM (active)
[3]
  outcome: inactive
[5]
  outcome: inactive
[6]
  outcome: inactive
[7]
  outcome: inactive
[8]
  outcome: inactive
[9]
  outcome: inactive

## CCCN(C1CCN(C(=O)C2CCNCC2)CC1)[C@@H]1CCc2ccc(OC)cc2C1
[2]
  outcome: inactive
[3]
  AC50: 90.6 µM (active)
[4]
  outcome: inactive
[5]
  outcome: inactive
[6]
  outcome: inactive
[7]
  outcome: inactive
[8]
  outcome: inactive
[9]
  outcome: inactive
[10]
  AC50: 157 µM (active)

## CC(C)=CCCC(C)=CC=O
[2]
  outcome: inactive
[3]
  outcome: inactive
[4]
  outcome: inactive
[5]
  outcome: inactive
[6]
  AC50: 100 µM (active)
[7]
  outcome: inactive
[8]
  outcome: inactive
[9]
  AC50: 100 µM (active)
[10]
  outcome: inactive

## CC(=O)c1ccc2c(c1)[C@H](NC(=O)c1ccc(F)cc1)[C@@H](O)C(C)(C)O2
[2]
  outcome: inactive
[3]
  outcome: inactive
[4]
  outcome: inactive
[5]
  outcome: inactive
[6]
  outcome: inactive
[7]
  outcome: inactive
[8]
  outcome: inactive
[9]
  outcome: inactive
[10]
  outcome: inactive

## O=c1n(CC2CO2)c(=O)n(CC2CO2)c(=O)n1CC1CO1 (centres undefined)
[2]
  AC50: 32.7 µM (active)
[3]
  outcome: inactive
[4]
  outcome: inactive
[5]
  outcome: inactive
[6]
  outcome: inactive
[7]
  outcome: inactive
[8]
  outcome: inactive
[9]
  AC50: 59 µM (active)
[10]
  outcome: inactive

## CC[C@H]1CC[C@H](NCc2cc3c(cc2OC)[C@H]2C[C@H]2C(=O)N3C)[C@H](c2ccccc2)N1
[2]
  AC50: 69 µM (active)
[3]
  AC50: 80.9 µM (active)
[4]
  outcome: inactive
[5]
  outcome: inactive
[6]
  outcome: inactive
[7]
  outcome: inactive
[8]
  AC50: 71.5 µM (active)
[9]
  AC50: 114 µM (active)

## CCOCCOCCOCCO
[1]
  outcome: inactive
[3]
  outcome: inactive
[4]
  outcome: inactive
[5]
  outcome: inactive
[6]
  outcome: inactive
[7]
  outcome: inactive
[8]
  outcome: inactive
[9]
  outcome: inactive
[10]
  outcome: inactive

## COC(=O)CC(=O)OC
[2]
  outcome: inactive
[3]
  outcome: inactive
[4]
  outcome: inactive
[5]
  outcome: inactive
[6]
  outcome: inactive
[7]
  outcome: inactive
[8]
  outcome: inactive
[9]
  outcome: inactive
[10]
  outcome: inactive

## CC(=O)OCCC(C)C
[2]
  outcome: inactive
[3]
  outcome: inactive
[4]
  outcome: inactive
[5]
  outcome: inactive
[6]
  outcome: inactive
[7]
  outcome: inactive
[8]
  outcome: inactive
[9]
  outcome: inactive
[10]
  outcome: inactive
